Results reported in ChEMBL document CHEMBL3433997, “St. Jude Leishmania screening dataset” (2016).

Experiments:
Assay type in all cases: functional
[1] = biological target: Solute carrier family 2, facilitated glucose transporter member 1 (Homo sapiens) (UniProt P11166); experiment: ST_JUDE_LEISH: Cytotoxicity at 2uM final concentration against transgenic Leishmania Mexicana promastigotes LmGLUT1 that are glucose transport deficient and complemented with the human glucose transporter GLUT1. Activity is measured by DNA content using SYBR green in vitro
Sequence of Solute carrier family 2, facilitated glucose transporter member 1 (Homo sapiens) (P11166 whole entry): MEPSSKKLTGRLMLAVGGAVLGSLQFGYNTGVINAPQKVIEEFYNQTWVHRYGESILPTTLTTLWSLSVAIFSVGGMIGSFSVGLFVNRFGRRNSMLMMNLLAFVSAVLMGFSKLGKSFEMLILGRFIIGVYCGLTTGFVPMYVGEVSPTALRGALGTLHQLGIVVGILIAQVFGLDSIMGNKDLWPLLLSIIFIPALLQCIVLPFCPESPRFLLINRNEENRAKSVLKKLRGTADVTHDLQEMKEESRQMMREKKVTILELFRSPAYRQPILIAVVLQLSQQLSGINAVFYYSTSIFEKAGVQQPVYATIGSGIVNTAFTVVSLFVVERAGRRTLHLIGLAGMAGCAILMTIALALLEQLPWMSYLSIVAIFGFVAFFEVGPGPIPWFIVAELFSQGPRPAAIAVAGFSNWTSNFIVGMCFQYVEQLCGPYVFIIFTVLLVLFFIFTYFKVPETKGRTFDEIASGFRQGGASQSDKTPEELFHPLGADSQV

[2] = biological target: Hexose transporter 1 (Plasmodium falciparum) (UniProt O97467); experiment: ST_JUDE_LEISH: Cytotoxicity at 2uM final concentration against transgenic Leishmania Mexicana promastigotes LmPfHT that are glucose transport deficient and complemented with the Plasmodium falciparum hexose transporter. Activity is measured by DNA content using SYBR green in vitro
[3] = biological target: Glucose transporter (Leishmania mexicana) (UniProt O61059); experiment: ST_JUDE_LEISH: Cytotoxicity at 2uM final concentration against transgenic Leishmania Mexicana promastigotes LmGT2 that are glucose transport deficient and complemented with the L. Mexicana glucose transporter 2. Activity is measured by DNA content using SYBR green in vitro

Row | SMILES | inhibition [1] [%] | inhibition [2] [%] | inhibition [3] [%]
1 | N#Cc1ccc(CN2CCCN(Cc3cccc(NC(=O)c4ccc(Cl)c(Cl)c4)c3)CC2)cc1 | 9.73 | 7.09 | 9.89
2 | CN1CCC[C@H]1COc1ccc(CN2CC[C@H](NC(=O)c3ccc(Cl)c(Cl)c3)C2)cc1Cl | 1.83 | 0.86 | -0.76
3 | Cc1cccc2nc(-c3cccc(-c4ccc(NC(=O)CC5NC(=O)c6ccccc65)cc4)c3)[nH]c12 (stereo not drawn) | 8.73 | 9.29 | 7.01
4 | COc1c(C2CCN(CCCCNC(=O)C=Cc3ccccc3C(F)(F)F)CC2)ccc2c1CCCC2 | -0.06 | -0.81 | -0.49
5 | COc1cc(Br)c(S(=O)(=O)n2cc(CN3CCC(N)CC3)c3cc(Cl)ccc32)cc1OC | 1.4 | 2.11 | 0.57
6 | O=C(Nc1ccccc1)OCCOc1ccc(CC2SC(=O)NC2=O)cc1 (stereo not drawn) | 2.13 | 3.76 | 2.23
7 | N=C(N)NN=Cc1ccc2c(c1)Cc1ccccc1-2 | 8.82 | 8.08 | 6.46
8 | CN1CCC(N2CCN(Cc3cccc(-c4ccc(-c5nc6cc(C(F)(F)F)ccc6[nH]5)cc4)c3)CC2)CC1 | 2.62 | 3.31 | 2.07
9 | O=c1cnc2ccc(F)cc2n1CCN1CCC(NCc2cc(-c3ccccc3)cs2)CC1 | 28.4 | 32.4 | 48.5
10 | CC(C)c1cccc(C(C)C)c1NC(=O)NNC(=O)c1ccc(CCN2CCC(c3nc(COCC(F)(F)F)c(-c4ccc(F)cc4)o3)CC2)cc1 | 10.8 | 11.4 | 12.7
11 | CCc1cc(C(=O)c2cccc(C)c2)c(NC(=O)CN2CCN(C(=O)c3ccco3)CC2)s1 | 2.38 | 2.67 | 2.44
12 | CN(C)CCOc1cc(NC(=O)Nc2ccc(-c3ccncc3)c3ccccc23)ccc1I | 6.39 | 8.78 | 1.62
13 | O=C(CC(c1ccccc1)c1ccccc1O)N1CCOCC1 (stereo not drawn) | 0.4 | 1.12 | -0.06
14 | Cc1cccn2c(=O)c3cc(C(=O)NC4CCCCC4)c(=N)n(CCCn4ccnc4)c3nc12 | -2.65 | -2.23 | -4.98
15 | CCCC(CNC(=O)c1cc2c(Cl)cc(Cl)cc2[nH]1)CNc1cc(=O)c2ccccc2[nH]1 (stereo not drawn) | 1.99 | 2.64 | 2.5
16 | CC(=O)Nc1ccc(OCCCCN(Cc2ccccc2C(F)(F)F)c2ccc(C#N)c(C(F)(F)F)c2)cc1 | 1.93 | 6.69 | 7.15

Row | SMILES | inhibition [1] [%] | inhibition [2] [%] | inhibition [3] [%]
17 | COc1cccc(CCNCc2ccc(-c3cccc(CNC4CCCC4)c3)cc2)c1 | 7.38 | 5.19 | 3.02
18 | O=C(NCc1ccccc1)c1nn(CCCN2CCC(N3CCCC3)CC2)cc1-c1ccc(Cl)c(Cl)c1 | 4.94 | 0.77 | 0.9
19 | c1ccc(CN2CCC(NCc3ccccc3-c3cccc(CNC4CCCC4)c3)CC2)cc1 | 6.21 | 2.62 | 7.14
20 | Cc1nc2nc(N)nc(N)c2c(C)c1Cc1ccccc1I | 9.13 | 8.12 | 6.31
21 | O=C(Nc1ccc(Cl)cc1)N1CCN(C2CCCCC2)CC1 | 4.49 | 2.78 | 3.2
22 | Cc1ccc(N2C(=O)C3C(C2=O)C2(c4ccccc4)C(=O)C3(c3ccccc3)C(c3ccccc3)=C2c2ccccc2)c(C)c1 (stereo not drawn) | 6.28 | 4.9 | 3.25
23 | Cc1ccc(Nc2ccnc(Nc3ccc(F)c(Cl)c3)n2)cc1O | 6.74 | 10.4 | 2.04
24 | O=C(NCC1CCN(Cc2cccc(F)c2)C1)c1cc(-c2cccc(C(F)(F)F)c2)cs1 (stereo not drawn) | -1.66 | -2.49 | 2.59
25 | CC(=O)Oc1c(C2CCN(CCCCNC(=O)c3ccc(NC(=O)c4ccc(Cl)cc4)cc3)CC2)ccc2ccccc12 | 3.43 | 3.63 | 4.42
26 | N#Cc1ccc2[nH]cc(-c3cn4cc(SC5CCCC5)ccc4n3)c2c1 | 0.43 | 1.11 | 1.09
27 | CS(=O)(=O)Nc1ccc2[nH]cc(C3CCN(CC4CCC(NC(=O)/C=C/c5ccc(Cl)c(Cl)c5)CC4)CC3)c2n1 (stereo not drawn) | 3.3 | 1.84 | 0.21
28 | CC(=O)Nc1ccc2[nH]cc(C3CCN(CC4CCN(C(=O)/C=C/c5ccc(Cl)c(Cl)c5)CC4)CC3)c2n1 | 3.09 | 0.87 | -1.1
29 | O=C(Nc1cccc(-c2nn3ccccc3c2-c2ccnc(Nc3ccc(NCCCN4CCOCC4)c(F)c3)n2)c1)c1c(F)cccc1F | 46.9 | 30.5 | 5.22
30 | O=C(NCCCCN1CCC(c2ccc3c(c2OCC2CC2)CCCC3)CC1)c1ccc(NC(=O)c2ccc(Cl)cc2)cc1 | 7.74 | 6.44 | 8.96
31 | CCN1CCCC1CN(Cc1ccc(-c2ccc(C(F)(F)F)cc2)cc1)C(=O)Cn1c(CCc2cccc(F)c2F)nc(=O)c2ccccc21 (stereo not drawn) | 1.13 | 2.82 | 1.11
